# Experimental data reported in PubChem BioAssay (NCATS).
# Results filed as inconclusive are left out. Entries that show only a call come without a potency. Active and inactive are the calls of the source. Unless noted, calls follow the shape of the full dose curve.
# How the values were obtained:
# [1] = qHTS for Inhibitors of the Functional Ribonucleoprotein Complex (vRNP) of Lassa (LASV) Arenavirus: LASV Primary Screen - GLuc reporter signal (AID 1347082; calls by dose curve; tested in HEK293 reporter line; also: nearly all actives have a fitted effect of over 60% in size)
# [2] = qHTS for Inhibitors of the Functional Ribonucleoprotein Complex (vRNP) of Lassa (LASV) Arenavirus: Viability assay - alamar blue signal for LASV Primary Screen (AID 1347083; calls by dose curve; tested in HEK293 reporter line; also: nearly all actives have a fitted effect of over 80% in size)
# [3] = molecular target: Nucleoprotein (Lymphocytic choriomeningitis virus (strain Armstrong)) (UniProt P09992); assay: qHTS for Inhibitors of the Functional Ribonucleoprotein Complex (vRNP) of Lymphocytic Choriomeningitis Arenaviruses (LCMV): LCMV Primary Screen - GLuc reporter signal (AID 1347086); also: nearly all actives have a fitted effect of over 70% in size
# Sequence of Nucleoprotein (Lymphocytic choriomeningitis virus (strain Armstrong)) (P09992 whole entry, looked up): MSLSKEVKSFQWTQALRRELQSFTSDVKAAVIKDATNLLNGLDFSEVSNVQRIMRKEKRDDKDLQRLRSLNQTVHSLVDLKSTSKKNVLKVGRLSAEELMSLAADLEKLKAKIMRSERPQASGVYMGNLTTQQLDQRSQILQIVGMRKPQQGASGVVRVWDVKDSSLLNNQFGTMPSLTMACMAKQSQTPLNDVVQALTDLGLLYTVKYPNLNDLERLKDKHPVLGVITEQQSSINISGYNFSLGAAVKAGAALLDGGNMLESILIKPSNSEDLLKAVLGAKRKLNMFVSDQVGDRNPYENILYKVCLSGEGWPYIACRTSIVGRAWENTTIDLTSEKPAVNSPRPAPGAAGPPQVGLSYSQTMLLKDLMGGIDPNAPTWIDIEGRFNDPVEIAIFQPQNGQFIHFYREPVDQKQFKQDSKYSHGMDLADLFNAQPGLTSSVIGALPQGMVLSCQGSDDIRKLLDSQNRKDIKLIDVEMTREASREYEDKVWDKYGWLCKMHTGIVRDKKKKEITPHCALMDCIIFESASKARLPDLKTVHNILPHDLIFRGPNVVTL
# [4] = qHTS for Inhibitors of the Functional Ribonucleoprotein Complex (vRNP) of Lymphocytic Choriomeningitis Arenaviruses (LCMV): Viability assay - alamar blue signal for LCMV Primary Screen (AID 1347085; calls by dose curve; tested in HEK293 reporter line; also: nearly all actives have a fitted effect of over 80% in size)
# Potency is read from the fitted curve at half-maximal effect.
SMILES,Potency [1],Potency [2],Potency [3],Potency [4]
O=C(O)c1ccc(-c2cc3cccnc3c(-c3ccc4nonc4c3)n2)cc1,inactive,inactive,inactive,–
CC(C)C[C@H](NC(=O)CNC(=O)c1cc(Cl)ccc1Cl)B(O)O,7.69 µM (active),1.53 µM (active),3.06 µM (active),–
COc1ccc(C2=N[C@H](c3ccc(Cl)cc3)[C@H](c3ccc(Cl)cc3)N2C(=O)N2CCNC(=O)C2)c(OC(C)C)c1,inactive,inactive,inactive,inactive
CC(C)OC(=O)c1cc(C(=O)OC(C)C)cc([N+](=O)[O-])c1,inactive,inactive,inactive,inactive
CC[C@H](CO)Nc1nc(NCc2ccccc2)c2ncn(C(C)C)c2n1,inactive,15.3 µM (active),inactive,–
NC(=O)C1CCCc2c1[nH]c1ccc(Cl)cc21 (stereo not given),inactive,inactive,inactive,inactive
CNc1nccc(-c2cccnc2Oc2cc(C(=O)Nc3cccc(C(F)(F)F)c3)ccc2C)n1,inactive,–,inactive,inactive
N#Cc1ccc(NC(=O)Nc2ccccc2Br)c2n[nH]nc12,inactive,–,inactive,inactive
COCC(=O)NCC=Cc1ccc2ncnc(Nc3ccc(Oc4ccc(C)nc4)c(C)c3)c2c1,43.2 µM (active),–,–,inactive
COc1cc2nccc(Oc3ccc(NC(=O)Nc4cc(C)on4)c(Cl)c3)c2cc1OC,34.3 µM (active),–,–,17.2 µM (active)
O=c1cc(N2CCOCC2)oc2c(-c3cccc4c3sc3ccccc34)cccc12,inactive,–,inactive,inactive
CN(C)c1ccc(Nc2nc(N)n(C(=O)c3c(F)cccc3F)n2)cc1,inactive,21.7 µM (active),inactive,–
CC(C)OC(=O)C1=CN(C(=O)c2ccc(F)c(F)c2)CC(C)(C)c2c1[nH]c1ccccc21,inactive,–,inactive,–
CNCc1ccc(-c2[nH]c3cc(F)cc4c3c2CCNC4=O)cc1,inactive,–,inactive,inactive
COc1c(Cl)cc2c([nH]c3cnccc32)c1NC(=O)c1cccnc1C,inactive,–,inactive,–
CC(C)Oc1cc(Nc2nc(N[C@@H](C)c3ccc(F)cn3)ncc2Cl)[nH]n1,inactive,–,inactive,inactive
O=C(Nc1ccc(F)c(C(F)(F)F)c1)Nc1nnc(-c2ccncc2)s1,inactive,–,–,13.7 µM (active)
C=C[C@@H]1CN2CCC1C[C@H]2[C@H](O)c1ccnc2ccccc12 (stereo not given in full),inactive,–,inactive,inactive
O=C(C1CC1)N1CC[C@@H](Cn2c(-c3ccc(-c4ccc5occc5c4)cc3)nc3cnccc32)C1,inactive,–,–,10.9 µM (active)
CN1C(=O)c2ccccc2C1=O,inactive,–,inactive,inactive
Nc1ccccc1NC(=O)c1ccc(CNC(=O)OCc2cccnc2)cc1,–,12.2 µM (active),–,–
O=S(=O)(N=Cc1c(O)ccc2ccccc12)c1cccs1,inactive,–,inactive,–
Cn1c(NCCN(CCO)CCCc2ccc([N+](=O)[O-])cc2)cc(=O)n(C)c1=O,inactive,–,inactive,inactive
CCN(CC)c1ccc(C(=C2C=CC(=[N+](CC)CC)C=C2)c2cc(S(=O)(=O)O)ccc2S(=O)(=O)[O-])cc1,inactive,–,inactive,–
Cc1ccc(F)c(NC(=O)Nc2ccc(-c3cccc4[nH]nc(N)c34)cc2)c1,inactive,–,inactive,inactive
CN1CCN(c2ccc3nc(-c4c(N)c5c(F)cccc5[nH]c4=O)[nH]c3c2)CC1,–,2.17 µM (active),–,–

SMILES,Potency [1],Potency [2],Potency [3],Potency [4]
CN1CCN(CCOc2cc(OC3CCOCC3)c3c(Nc4c(Cl)ccc5c4OCO5)ncnc3c2)CC1,inactive,–,inactive,–
N#Cc1ccc(COC[C@H]2O[C@@H](n3c(NCc4ccc(Cl)c(Cl)c4)nc4c(N)ncnc43)[C@@H](O)[C@@H]2O)cc1,inactive,–,inactive,–
CCOc1ccn(-c2ccc(F)cc2)c(=O)c1C(=O)Nc1ccc(Oc2ccnc(N)c2Cl)c(F)c1,inactive,–,inactive,inactive
Cc1ccnc(NS(=O)(=O)c2ccc(NC(=O)Nc3ccc(S(=O)(=O)Nc4nccc(C)n4)cc3)cc2)n1,inactive,–,–,0.685 µM (active)
CC(C)(C)c1cc(NC(=O)Nc2ccc(-c3cn4c(n3)sc3cc(OCCN5CCOCC5)ccc34)cc2)no1,inactive,–,inactive,inactive
CC(C)(N)C(=O)N[C@H](COCc1ccccc1)C(=O)N1CCC2(CC1)CN(S(C)(=O)=O)c1ccccc12,inactive,–,inactive,inactive
O=c1[nH]nc(Sc2ncc([N+](=O)[O-])s2)n1-c1ccc2c(c1)OCCO2,inactive,–,inactive,–
Cc1cccc(-c2[nH]ncc2-c2ccc3ncccc3n2)n1,inactive,–,inactive,inactive
O=C(c1cc(Cc2n[nH]c(=O)c3ccccc23)ccc1F)N1CCN(C(=O)C2CC2)CC1,inactive,–,inactive,inactive
CCn1c(-c2nonc2N)nc2cnc(Oc3cccc(NC(=O)c4ccc(OCCN5CCOCC5)cc4)c3)cc21,15.3 µM (active),12.2 µM (active),17.2 µM (active),–
CNC(=O)c1cc(Oc2ccc(NC(=O)Nc3ccc(Cl)c(C(F)(F)F)c3)c(F)c2)ccn1,inactive,–,inactive,–
COc1cc(Nc2ncc(F)c(Nc3ccc4c(n3)NC(=O)C(C)(C)O4)n2)cc(OC)c1OC,inactive,inactive,inactive,–
CN1CCC(CNc2ccc3ncc(-c4cccc(OC(F)(F)F)c4)n3n2)CC1,–,17.2 µM (active),–,–
CS(=O)(=O)c1ccc(C(=O)Nc2ccc(Cl)c(-c3ccccn3)c2)c(Cl)c1,inactive,–,inactive,inactive
Cc1cnc(Nc2ccc(OCCN3CCCC3)cc2)nc1Nc1cccc(S(=O)(=O)NC(C)(C)C)c1,inactive,–,inactive,inactive
NC(=O)c1c(OCc2c(F)cc(Br)cc2F)nsc1NC(=O)NCCCCN1CCCC1,inactive,–,inactive,inactive
Fc1cc(-c2cccc3ncc(-c4cnn(C5CCNCC5)c4)nc23)cc(F)c1CN1CCOCC1,24.3 µM (active),–,inactive,–
Nc1cc(C(F)(F)F)c(-c2cc(N3CCOCC3)nc(N3CCOCC3)n2)cn1,1.93 µM (active),1.22 µM (active),0.685 µM (active),–
COCCNCCCn1c(C(=O)CF)c(-c2ccc(C)cc2)c2c(N)ncnc21,inactive,–,inactive,inactive
CC(C)(C)OC(=O)Nc1ccc(-c2cc(C(=O)NCCCCCCC(=O)NO)no2)cc1,–,17.2 µM (active),–,19.3 µM (active)
C#Cc1cccc(Nc2ncnc3cc(OC)c(OCCCCCCC(=O)NO)cc23)c1,–,3.43 µM (active),–,–
Nc1nc(Nc2ccc(S(N)(=O)=O)cc2)nn1C(=O)c1c(F)cccc1F,–,24.3 µM (active),–,–
CCCS(=O)(=O)Nc1ccc(F)c(C(=O)c2c[nH]c3ncc(Cl)cc23)c1F,–,12.2 µM (active),–,2.73 µM (active)
Cc1cc(Nc2cc(N3CCN(C)CC3)nc(C=Cc3ccccc3)n2)n[nH]1,–,8.85 µM (active),–,31.4 µM (active)
CC[C@@H]1C(=O)N(C)c2cnc(Nc3ccc(C(=O)NC4CCC(N5CCN(CC6CC6)CC5)CC4)cc3OC)nc2N1C(C)C (stereo not given in full),–,0.0968 µM (active),–,0.0968 µM (active)
CCn1c(-c2nonc2N)nc2c(C#CC(C)(C)O)ncc(OC[C@H]3CCCNC3)c21,–,0.0611 µM (active),–,0.153 µM (active)
